Pf growth 96h = Primary qHTS for delayed death inhibitors of the malarial parasite plastid, 96 hour incubation. Potency, µM (highest dose often 28.7 µM), hits mostly inhibitors. P. falciparum luciferase reporter growth, 96 h. actives 6.9% (n = 320,000)
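Erythrocytes infected with luciferase-expressing P. falciparum were dispensed at 2% hematocrit and 0.05% parasitemia (final), then incubated with compounds 96 hours at 37 C in 5% CO2. Luminescence after detection reagent addition reported growth.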
NS1 function inh = qHTS Assay for Inhibitors of Influenza NS1 Protein Function; Potency, µM (top dose mostly 46.1 µM); actives 0.4% (n = 270,000); calls by dose curve; also: actives are rising curves; nearly all actives have a fitted effect of over 50% in size
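Growth recovery, yeast-based: influenza A NS1 expressed in S. cerevisiae causes slow growth, and suppressors are detected by OD600. The parent strain without NS1 is used as positive control.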
Pf growth 48h = Primary qHTS for delayed death inhibitors of the malarial parasite plastid, 48 hour incubation; P. falciparum luciferase growth in erythrocytes, 48 h; Potency, µM (titrated, usually from 28.7 µM), usual class: inhibitors; actives 5.9% (n = 310,000); AID 504832, 2011
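First compound was added to culture medium, then infected red cells at 0.1% parasitemia and 2% hematocrit (final). After incubation at 37 C under 5% CO2, luciferase detection reagent was dispensed and light output recorded.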
SARS PLpro yeast = qHTS of Yeast-based Assay for SARS-CoV PLP; actives 0.19% (n = 330,000); AID 485353, 2010; Potency, µM (doses to about 32.9 µM), hits mostly activators; S. cerevisiae expressing SARS-CoV PLpro, growth rescue; calls by dose curve; also: nearly all actives have a fitted effect of over 55% in size
RE007 growth inh = qHTS Assay for Inhibitors of the HIV-1 protein Vpr. S. pombe RE007 Vpr strain, BacTiter-Glo ATP luminescence, 24 h. Potency, µM (titrated, usually from 92.2 µM), usual class: inhibitors. actives 0.21% (n = 360,000); active = well fitted falling curve with a large enough effect; inconclusive = small, poorly fitted or top-dose-only effect; inactive = no such curve, though single readings can be large or run the other way; also: nearly all actives have a fitted effect of over 50% in size
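Fission yeast RE007 carrying one integrated HIV-1 vpr copy, seeded at OD 0.01 in PMG+AL medium with 23 nL pinned compound. Grown 24 h at 30 degrees; viability read by BacTiter-Glo luminescence after 5 min.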
Large screens that a line does not name were inactive. In the library only some 9.5% were active in any assay of this set; here they are far more common. Unless noted, calls follow the shape of the dose curve; as a rule, active = well fitted inhibition curve with a large enough effect; inconclusive = small, poorly fitted or top-dose-only effect, or another doubt; inactive = no such curve, though single readings can be large or run the other way.

CCc1ccc2[nH]c(=O)c(CN(Cc3ccccc3)Cc3nnnn3Cc3ccco3)cc2c1	Pf growth 48h 9.28µM
COc1ccc(C)cc1S(=O)(=O)N1CCCC(C(=O)N2CCN(c3ccccc3F)CC2)C1 (stereo unspecified)	Pf growth 96h inconclusive, Pf growth 48h 10µM
O=C(Nc1ccccc1)C1CCCN(S(=O)(=O)c2ccc(-n3cnnn3)cc2)C1 (stereo unspecified)	none (no result: Pf growth 48h)
CC(=O)Nc1ccc(/C=N/Nc2nc3ccccc3[nH]2)cc1	Pf growth 96h inconclusive, Pf growth 48h 1.9µM, SARS PLpro yeast inconclusive
CCC(=O)O[C@@H]1[C@H](C)O[C@H](O[C@H]2[C@@H](N(C)C)[C@H](O)[C@@H](O[C@@H]3[C@@H](CC=O)C[C@@H](C)[C@@H](O)/C=C\C=C/C[C@@H](C)OC(=O)C[C@@H](OC(=O)CC)[C@H]3OC)O[C@H]2C)C[C@]1(C)O	Pf growth 96h 1.3µM, Pf growth 48h inconclusive (no result: NS1 function inh, SARS PLpro yeast, RE007 growth inh)
CC(=O)N1N=C(c2c(-c3ccccc3)c3cc(Br)ccc3[nH]c2=O)CC1c1ccco1 (stereo unspecified)	Pf growth 96h 5.2µM, Pf growth 48h inconclusive
Cc1cc(C)c(S(=O)(=O)Nc2ccc(Cl)cn2)c(C)c1	Pf growth 48h 10.4µM
Cc1cc(C)nc(/N=C(\N)Nc2cccc([N+](=O)[O-])c2)n1	Pf growth 96h 10.4µM, Pf growth 48h inconclusive
COc1cc([N+](=O)[O-])cc(/C=N/NC(=O)C(C)Nc2ccccc2C)c1O (stereo unspecified)	SARS PLpro yeast 22µM (no result: RE007 growth inh)
COc1ccc(-c2cc(C(=O)N3CCCC3)no2)cc1	none
CCOc1cc(C=C(C#N)C#N)ccc1Oc1ccc([N+](=O)[O-])cn1	none
N=c1c2c(ncn1Cc1ccco1)Oc1cc(O)ccc1C2c1ccccc1 (stereo unspecified)	Pf growth 96h inconclusive, Pf growth 48h 12µM
O=C1NC(=S)N/C1=C/c1cc([N+](=O)[O-])ccc1O	none (no result: Pf growth 48h)
O=C(CCl)N1N=C(c2ccco2)CC1c1ccco1 (stereo unspecified)	Pf growth 96h 13.1µM, Pf growth 48h 13.1µM
O=c1c2ccccc2ncn1Cc1ccco1	none
CC12C=CC(=O)C=C1[C@@H](F)CC1C2C(O)CC2(C)C1CC[C@]2(O)C(=O)CO (stereo partly specified)	Pf growth 96h inconclusive (no result: NS1 function inh, SARS PLpro yeast, RE007 growth inh)
Cc1cccc2sc(N(CCCN(C)C)C(=O)CN3C(=O)c4ccccc4C3=O)nc12	none (no result: NS1 function inh)
CN1c2c(nc(N)[nH]c2=O)NCC1CNc1ccc(C(=O)NC(CCC(=O)O)C(=O)O)cc1 (stereo unspecified)	none (no result: NS1 function inh, SARS PLpro yeast, RE007 growth inh)
CC(=O)N1c2ccc(S(=O)(=O)N3CCC(C(=O)NCc4ccc(C)cc4)CC3)cc2CC1C (stereo unspecified)	Pf growth 96h 12µM, Pf growth 48h inconclusive
CC1CCN(CCOc2ccc(OCc3ccccc3)cc2)CC1	none
Cc1[nH]c(=O)[nH]c(=O)c1NC(=O)c1sc2nc3c(C)cccc3cc2c1N	Pf growth 96h 4.65µM
COc1ccc2cc1Oc1cc3c(cc1OC)CC[N+](C)(C)C3Cc1ccc(cc1)Oc1c(OC)c(OC)cc3c1C(C2)[N+](C)(C)CC3 (stereo unspecified)	none (no result: NS1 function inh, SARS PLpro yeast, RE007 growth inh)
O=c1[nH]c(/C=C\c2cccc(F)c2)nc(O)c1[N+](=O)[O-]	Pf growth 96h inconclusive, Pf growth 48h inconclusive
CCOC(=O)Cn1nnnc1CN(Cc1cccs1)Cc1cc2cc(C)cc(C)c2[nH]c1=O	Pf growth 96h 10.4µM (no result: Pf growth 48h)
COc1ccc(Cn2cc3c(-c4ccc(F)cc4)nnc-3c3cc(OC)c(OC)cc32)cc1	Pf growth 96h 0.147µM, Pf growth 48h 0.147µM
O=C(COC(=O)c1ccc(Cl)c(S(=O)(=O)N2CCCCC2)c1)NCC1CCCO1 (stereo unspecified)	none (no result: NS1 function inh)
COC(=O)[C@@H](Cc1c[nH]c2ccccc12)NC(=O)CNC(=O)c1ccccc1OC	none
Cc1ccccc1NS(=O)(=O)c1cc(C(=O)NCCSC2CCCCC2)ccc1C	Pf growth 96h inconclusive, NS1 function inh inconclusive, RE007 growth inh 11µM
Cc1cccc(C(=O)OC2CCOC2=O)c1C (stereo unspecified)	none
CCCCC1=CC2=C(c3ccco3)C(=O)C(C)(OC(=O)c3ccc(OC)cc3)C(=O)C2=CN1Cc1ccc(OC)cc1 (stereo unspecified)	Pf growth 96h inconclusive, Pf growth 48h inconclusive (no result: RE007 growth inh)
COc1ccc(C2c3ccc(O)cc3Oc3ncn(CCCO)c(=N)c32)cc1 (stereo unspecified)	Pf growth 96h inconclusive, Pf growth 48h inconclusive
O=C(NCc1ccc(Cl)cc1)C1CCN(S(=O)(=O)c2cccnc2)CC1	Pf growth 96h inconclusive
Cc1cc(OCc2cc(C(=O)N(Cc3nccn3C)C(C)C)no2)cc(C)c1Cl	Pf growth 96h 15µM
O=C(Nc1ccc2oc(-c3ccncc3)nc2c1)c1ccc2c(c1)OCCO2	Pf growth 96h 9.28µM, Pf growth 48h inconclusive
O=C(COC(=O)CNS(=O)(=O)c1cccc(Br)c1)NC(=O)Nc1ccc2c(c1)OCCO2	none
COCCNC(=O)/C(C#N)=C/c1c(N2CCN(c3ccccc3)CC2)nc2c(C)cccn2c1=O	Pf growth 96h inconclusive, Pf growth 48h 13µM
COCC(=O)N(Cc1ccccc1)c1ccccn1	Pf growth 96h inconclusive, NS1 function inh inconclusive
CCN(CC)S(=O)(=O)c1ccc(O)c(C(=O)OCC(=O)N2CCCc3ccccc32)c1	none (no result: Pf growth 96h, NS1 function inh, Pf growth 48h, SARS PLpro yeast)
O=C(c1ccc(S(=O)(=O)N2CCOCC2)cc1)N1CCN(c2cccc(Cl)c2)CC1	none (no result: Pf growth 96h)
Cc1cccc(C)c1-n1c(C)cc(/C=N/NC(=O)CSc2ncccn2)c1C	Pf growth 48h inconclusive
COC(=O)C1=C(Nc2ccc(C)cc2)C=C(C)C(C(=O)OC)C1c1cccc(OC)c1 (stereo unspecified)	Pf growth 96h 1.7µM, Pf growth 48h 2.6µM
CCc1ccc2nc(N(CCN(C)C)C(=O)c3ccc4ncsc4c3)sc2c1	none
CCOc1nc(Nc2ccc(F)cc2)nc(N2CCN(c3ccc(OC)cc3)CC2)n1	Pf growth 96h inconclusive (no result: Pf growth 48h)
Cn1cccc1Cc1nnc(SCC(=O)Nc2cccc(Cl)c2)n1-c1ccc(F)cc1	Pf growth 96h 8.3µM, Pf growth 48h inconclusive
O=C1Cc2cc([N+](=O)[O-])ccc2N1c1c(Cl)cccc1Cl	Pf growth 48h 4.65µM
Cc1c[nH]c2cccc(OCC(CNC(C)(C)C)OC(=O)c3ccccc3)c12 (stereo unspecified)	Pf growth 96h inconclusive, Pf growth 48h inconclusive
Cc1cc([N+](=O)[O-])ccc1NC(=O)COc1nsnc1N1CCOCC1	Pf growth 48h 1.9µM
CC1=NN(C(=O)c2ccccc2F)C(O)(c2ccc(Cl)cc2)C1 (stereo unspecified)	Pf growth 96h 13µM
COc1ccc(CN2C(=O)C(CC(C)C)Nc3ncnc(N4CCCCC4)c32)cc1 (stereo unspecified)	Pf growth 96h inconclusive, Pf growth 48h inconclusive (no result: NS1 function inh)
CC(C)NC(=O)NC(=O)CSc1nnc(-c2c[nH]c3ccccc23)o1	none
CC(=O)Nc1cccc(NC(=O)c2csc(C)c2)c1	Pf growth 96h inconclusive
OCCCCNCc1ccc(OCc2ccc(Cl)cc2Cl)cc1	Pf growth 96h 15µM, Pf growth 48h 13µM

High-throughput results (PubChem)
